{"source": "PubChem BioAssay (NCATS)", "key": {"[1]": {"assay": "qHTS profiling for inhibitors of Plasmodium falciparum proliferation (AID 504749); on all read-outs here: nearly all actives have a fitted effect of over 60% in size", "details": "P. falciparum in erythrocytes, SYBR Green DNA, 72 h; for activity, negative = inhibition: at 28.7 µM (top of the series)", "procedure,_shortened": "(§1)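 Readout was DNA-dye fluorescence from lysed cultures, ex 485/em 535 nm. Parasitized red cells had grown 72 h with compound; data scaled between 0.29 uM artemisinin and DMSO wells and corrected using vehicle-only plates.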"}, "3D7": {"tested_on": "3D7", "assay": "qHTS profiling for inhibitors of Plasmodium falciparum proliferation (AID 504749)", "details": "P. falciparum in erythrocytes, SYBR Green DNA, 72 h; series mostly up to 28.7 µM", "procedure,_shortened": "as §1"}, "7G8": {"tested_on": "7G8", "assay": "qHTS profiling for inhibitors of Plasmodium falciparum proliferation (AID 504749)", "details": "P. falciparum in erythrocytes, SYBR Green DNA, 72 h; series mostly up to 28.7 µM", "procedure,_shortened": "as §1"}, "AA1029": {"tested_on": "AA1029", "assay": "qHTS profiling for inhibitors of Plasmodium falciparum proliferation (AID 504749)", "details": "P. falciparum in erythrocytes, SYBR Green DNA, 72 h; series mostly up to 28.7 µM", "procedure,_shortened": "as §1"}, "AS120": {"tested_on": "AS120", "assay": "qHTS profiling for inhibitors of Plasmodium falciparum proliferation (AID 504749)", "details": "P. falciparum in erythrocytes, SYBR Green DNA, 72 h; series mostly up to 28.7 µM", "procedure,_shortened": "as §1"}, "ATS189": {"tested_on": "ATS189", "assay": "qHTS profiling for inhibitors of Plasmodium falciparum proliferation (AID 504749)", "details": "P. falciparum in erythrocytes, SYBR Green DNA, 72 h; series mostly up to 28.7 µM", "procedure,_shortened": "as §1"}, "ATS95": {"tested_on": "ATS95", "assay": "qHTS profiling for inhibitors of Plasmodium falciparum proliferation (AID 504749)", "details": "P. falciparum in erythrocytes, SYBR Green DNA, 72 h; series mostly up to 28.7 µM", "procedure,_shortened": "as §1"}, "C2A": {"tested_on": "C2A", "assay": "qHTS profiling for inhibitors of Plasmodium falciparum proliferation (AID 504749)", "details": "P. falciparum in erythrocytes, SYBR Green DNA, 72 h; series mostly up to 28.7 µM", "procedure,_shortened": "as §1"}, "CP185": {"tested_on": "CP185", "assay": "qHTS profiling for inhibitors of Plasmodium falciparum proliferation (AID 504749)", "details": "P. falciparum in erythrocytes, SYBR Green DNA, 72 h; series mostly up to 28.7 µM", "procedure,_shortened": "as §1"}, "CP191": {"tested_on": "CP191", "assay": "qHTS profiling for inhibitors of Plasmodium falciparum proliferation (AID 504749)", "details": "P. falciparum in erythrocytes, SYBR Green DNA, 72 h; series mostly up to 28.7 µM", "procedure,_shortened": "as §1"}, "[2]": {"assay": "qHTS drug screen for cell cycle checkpoint inhibitors in PARPi-resistant BRCA-mutant ovarian cancer cell lines. (AID 1963452; calls by dose curve)", "details": "PEO1/OlaR viability, CellTiter-Glo luminescence, 96 h; for Z-AUC: stronger effect = lower value", "procedure,_shortened": "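PEO1, PEO4 and PEO1/OlaR ovarian cancer cells, 600 per well, exposed 96 h at 37C to a dilution series. Viability read by CellTiter-Glo luminescence, normalized to DMSO and empty wells; activity summarized as Z-AUC.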"}, "[3]": {"details": "measured here: PEO1 parental Z-AUC"}}, "note": "Where “and” joins values, the source holds several entries; their conditions need not be identical. Equal entries are not always repeated. Inconclusive results are not listed. Where a call stands in place of a potency, no number is given. Calls of active or inactive are those of the source. Unless noted, the call rests on the fitted dose curve; in most records, active means well fitted inhibition curve with a large enough effect; inconclusive means small, poorly fitted or top-dose-only effect; inactive means flat fitted curve, though single readings scatter. Potency means the concentration at half of the fitted maximal effect."}
{"smiles": "COc1ccccc1O", "values": [{"measurement": "activity, negative = inhibition", "setting": "[1]; parasite line A", "value": "6.24% (inactive)"}, {"measurement": "activity, negative = inhibition", "setting": "[1]; parasite line B", "value": "17.1% (inactive)"}, {"measurement": "Potency", "setting": "3D7", "value": "inactive"}, {"measurement": "Potency", "setting": "7G8", "value": "inactive"}, {"measurement": "Potency", "setting": "AA1029", "value": "inactive"}, {"measurement": "Potency", "setting": "AS120", "value": "inactive"}, {"measurement": "Potency", "setting": "ATS189", "value": "inactive"}, {"measurement": "Potency", "setting": "ATS95", "value": "inactive"}, {"measurement": "Potency", "setting": "C2A", "value": "inactive"}, {"measurement": "Potency", "setting": "CP185", "value": "inactive"}, {"measurement": "Potency", "setting": "CP191", "value": "inactive"}]}
{"smiles": "OC[C@H]1O[C@@H](O[C@@H]2[C@@H](CO)O[C@](O)(CO)[C@H]2O)[C@H](O)[C@@H](O)[C@H]1O", "values": [{"measurement": "Z-AUC", "setting": "[2]", "value": "-0.433 (inactive)"}, {"measurement": "Z-AUC", "setting": "[2]; [3]", "value": -0.31}, {"measurement": "Z-AUC", "setting": "[2]; measured here: PEO4 Z-AUC", "value": -0.255}]}
{"smiles": "COc1cc(C(=O)N2CCOCC2)cc(OC)c1OC", "values": [{"measurement": "activity, negative = inhibition", "setting": "[1]; parasite line A", "value": "13.6% (inactive) and -1.06% (inactive)"}, {"measurement": "activity, negative = inhibition", "setting": "[1]; parasite line B", "value": "0.0617% (inactive) and 7.6% (inactive)"}, {"measurement": "Potency", "setting": "3D7", "value": "inactive"}, {"measurement": "Potency", "setting": "7G8", "value": "inactive"}, {"measurement": "Potency", "setting": "AA1029", "value": "inactive"}, {"measurement": "Potency", "setting": "AS120", "value": "inactive"}, {"measurement": "Potency", "setting": "ATS189", "value": "inactive"}, {"measurement": "Potency", "setting": "ATS95", "value": "inactive"}, {"measurement": "Potency", "setting": "C2A", "value": "inactive"}, {"measurement": "Potency", "setting": "CP185", "value": "inactive"}, {"measurement": "Potency", "setting": "CP191", "value": "inactive"}]}
{"smiles": "Cc1c(O)cccc1C(=O)N[C@@H](CSc1ccccc1)[C@H](O)CN1C[C@H]2CCCC[C@H]2C[C@H]1C(=O)NC(C)(C)C", "values": [{"measurement": "Z-AUC", "setting": "[2]", "value": "-0.819 (inactive)"}, {"measurement": "Z-AUC", "setting": "[2]; [3]", "value": -0.979}, {"measurement": "Z-AUC", "setting": "[2]; measured here: PEO4 Z-AUC", "value": -1.07}, {"measurement": "Potency", "setting": "[1]; parasite line B", "value": "7.94 µM (active)"}, {"measurement": "Potency", "setting": "3D7", "value": "12.6 µM (active)"}, {"measurement": "Potency", "setting": "AS120", "value": "10 µM (active)"}, {"measurement": "Potency", "setting": "C2A", "value": "inactive"}, {"measurement": "Potency", "setting": "CP185", "value": "inactive"}]}
{"smiles": "CN(N=O)C(=O)N[C@@H]1[C@@H](O)[C@H](O)[C@@H](CO)O[C@@H]1O", "values": [{"measurement": "Z-AUC", "setting": "[2]", "value": "1.08 (inactive)"}, {"measurement": "Z-AUC", "setting": "[2]; [3]", "value": 0.655}, {"measurement": "Z-AUC", "setting": "[2]; measured here: PEO4 Z-AUC", "value": 0.737}]}
{"smiles": "CCN(CC)CCCC(C)Nc1c2ccc(Cl)cc2nc2ccc(OC)cc12", "note": "(stereo unspecified)", "values": [{"measurement": "Z-AUC", "setting": "[2]", "value": "-0.243 (inactive)"}, {"measurement": "Z-AUC", "setting": "[2]; [3]", "value": -1.15}, {"measurement": "Z-AUC", "setting": "[2]; measured here: PEO4 Z-AUC", "value": -1.09}]}
{"smiles": "O=C(Oc1ccccc1C(=O)O)c1ccccc1O", "values": [{"measurement": "activity, negative = inhibition", "setting": "[1]; parasite line A", "value": "0.597% (inactive)"}, {"measurement": "activity, negative = inhibition", "setting": "[1]; parasite line B", "value": "10.5% (inactive)"}, {"measurement": "Potency", "setting": "3D7", "value": "inactive"}, {"measurement": "Potency", "setting": "7G8", "value": "inactive"}, {"measurement": "Potency", "setting": "AA1029", "value": "inactive"}, {"measurement": "Potency", "setting": "AS120", "value": "inactive"}, {"measurement": "Potency", "setting": "ATS189", "value": "inactive"}, {"measurement": "Potency", "setting": "ATS95", "value": "inactive"}, {"measurement": "Potency", "setting": "C2A", "value": "inactive"}, {"measurement": "Potency", "setting": "CP185", "value": "inactive"}, {"measurement": "Potency", "setting": "CP191", "value": "inactive"}]}
{"smiles": "CC(C)c1c(C(=O)Nc2ccccc2)c(-c2ccccc2)c(-c2ccc(F)cc2)n1CC[C@@H](O)C[C@@H](O)CC(=O)O", "values": [{"measurement": "Z-AUC", "setting": "[2]", "value": "-0.739 (inactive)"}, {"measurement": "Z-AUC", "setting": "[2]; [3]", "value": -0.99}, {"measurement": "Z-AUC", "setting": "[2]; measured here: PEO4 Z-AUC", "value": -1.27}]}
{"smiles": "CC(=O)O[C@@]12CO[C@@H]1C[C@H](O)[C@@]1(C)C(=O)[C@H](O)C3=C(C)[C@@H](OC(=O)[C@H](O)[C@@H](NC(=O)OC(C)(C)C)c4ccccc4)C[C@@](O)([C@@H](OC(=O)c4ccccc4)[C@H]21)C3(C)C", "values": [{"measurement": "Potency", "setting": "[2]", "value": "8.7 nM (active)"}, {"measurement": "Z-AUC", "setting": "[2]; [3]", "value": -2.65}, {"measurement": "Z-AUC", "setting": "[2]; measured here: PEO4 Z-AUC", "value": -3.1}]}
